This is an account of results in the supplement of paper PMC7156485.
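Note: TDF denotes transformed human dermal fibroblasts of mesenchymal origin.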

In the first assay the test system is HCC1569. Put plainly: cell number relative to DMSO (% of DMSO); higher = more cells (less growth inhibition / toxicity). As to conditions: concentration: 10 µM; 24 h. In short, it runs like this: (§1)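 Treatment: HCC1569 and TDF cells, 800 per well in 384-well plates with RPMI and 10% FBS, were given compounds at 10 µM for 24 h at 37 °C, in triplicate. Readout: after 3.7% formaldehyde fixation, cells were stained with a rabbit anti-H1.0 antibody, an AlexaFluor 647 secondary and DAPI. Reported values are H1.0 nuclear intensity or cell number as percent of the plate control, taken as the median of replicates, with positional smoothing for HCC1569.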
With `Cc1cccc(C)c1OCC(N)C(C)C.I` (stereo not given), the cell number was found to be 103.

`COc1cc(C(O)CO)ccc1OS(=O)(=O)[O-].[K+]` (stereo not given) [MHPG sulfate potassium] gave a cell number of 102.

`COc1cc(Br)c(Nc2nc(-c3c(C)nc4ncccn34)cs2)c(Br)c1` had a cell number of 61.1.

Compound `CC(C)(C)c1ccc(S(=O)(=O)NCc2ccc(C(=O)Nc3cccnc3)cc2)cc1` came in with a cell number of 98.2.

For a further assay, the system named is TDF. Described as above. As to conditions: concentration: 10 µM; 24 h. Put shortly: as §1
`CC1=NN(c2ccc(C(=O)O)cc2)C(=O)/C1=C\c1ccc(-c2cc(C)c(C)cc2[N+](=O)[O-])o1` registered a cell number of 87.2.

In turn, `COc1ccc(CN(CCN(C)C)c2ccccn2)cc1.O=C(O)C=CC(=O)O` [Pyrilamine maleate] came in with a cell number of 104.

Turning to `O=C(O)C1=CC(=C(c2ccc(O)c(C(=O)O)c2)c2ccc(O)c(C(=O)O)c2)C=CC1=O` [Aurintricarboxylic acid], the cell number worked out at 113.

As to `COC(C(=O)C(O)C(C)O)C1Cc2cc3cc(OC4CC(OC5CC(O)C(O)C(C)O5)C(O)C(C)O4)c(C)c(O)c3c(O)c2C(=O)C1OC1CC(OC2CC(OC3CC(C)(O)C(O)C(C)O3)C(O)C(C)O2)C(O)C(C)O1` (stereo not given) [Plicamycin], the cell number is 36.

`CC(=O)OC1CC2CCC3C(CCC4(C)C3CC([N+]3(C)CCCCC3)C4OC(C)=O)C2(C)CC1N1CCCCC1` (stereo not given) [Vecuronium] came in with a cell number of 95.7.

In turn, `Nc1ccc(-c2cccc3c(=O)cc(N4CCOCC4)oc23)cc1` gave a cell number of 99.3.

Compound `Cc1cc(C(C)(C)C)c(O)c(C)c1CC1=NCCN1.Cl` [Oxymetazoline hydrochloride] yielded a cell number of 107.

In turn, `c1ccc(-c2n[nH]c3c2oc2ccccc23)cc1` displayed a cell number of 103.

`CC(C)(C)c1nc2c3cc[nH]c(=O)c3c3cc(F)ccc3c2[nH]1` [JAK Inhibitor I] came in with a cell number of 99.5.

Compound `CC1=c2[nH]c3c(c2CCN1)C=CC(=O)C=3.Cl.O.O` gave a cell number of 89.

Regarding `CC(C)C[C@@H](C(=O)O)c1cc(-c2ccc(C(F)(F)F)cc2)cc(-c2ccc(C(F)(F)F)cc2)c1`, the cell number amounted to 92.4.

For `CCCCCCCCc1ccc(CCC(N)(CO)CO)cc1.Cl`, the cell number stood at 17.4.

With `C[C@H](C#Cc1ccc(Cc2ccc(F)cc2)s1)N(O)C(N)=O`, the cell number was determined as 92.

For `COc1cccc2oc(-c3ccccc3)cc(=O)c12` [5-Methoxyflavone], the cell number stood at 84.4.

Take `Cl.Cn1c(=O)c(Oc2ccc(F)cc2F)cc2cnc(NC3CCOCC3)nc21`: the cell number turned out to be 99.2.

Consider `CCCCCC(O)C=CC1C(O)CC(O)C1CC=CCCCC(=O)O` (racemic), for which the cell number stood at 105.

The compound `CC(C)(C=O)Cc1cc(C(C)(C)C)c(O)c(C(C)(C)C)c1` registered a cell number of 106.

On to `C[C@H](c1ccc(F)cc1CCCC(=O)O)N(c1cc(F)ccc1F)S(=O)(=O)c1ccc(Cl)cc1`, for which the cell number turned out to be 90.2.

Take `NC(C(=O)O)C1CC1C(=O)O` [(2S,1'S,2'S)-2-(carboxycyclopropyl)glycine]: the cell number came out at 110.

The compound `CCCCC1=NC2(CCCC2)C(=O)N1Cc1ccc(-c2ccccc2-c2nn[nH]n2)cc1` displayed a cell number of 99.3.

As to `c1ccc(-c2[nH]ncc2-c2ccnc3ccccc23)nc1`, the cell number worked out at 107.

The compound `CC1OC(OCC2OC(Oc3c(-c4ccc(O)c(O)c4)oc4cc(O)cc(O)c4c3=O)C(O)C(O)C2O)C(O)C(O)C1O` (stereo not given) [Rutin] displayed a cell number of 102.

On to `Oc1cc(O)c2c(c1)OC(c1ccc(O)c(O)c1)C(O)C2` (single isomer, unassigned; (-)) [(-)-Epicatechin], for which the cell number was found to be 106.

The compound `COc1ccc(S(=O)(=O)N2CCC[C@H]2C(=O)Nc2cc(C)cc(C)c2)cc1` showed a cell number of 113.

`Nc1ncnc2c1ncn2C1CCCC1` [9-cyclopentyladenine] showed a cell number of 113.

`CC1(NC(=O)CBr)CCC(C(C)(C)NCC(O)COc2cccc3[nH]ccc23)CC1` (racemic) gave a cell number of 98.3.

The compound `COc1ccc2c(c1)c(CC(=O)OCC(=O)O)c(C)n2C(=O)c1ccc(Cl)cc1` [Acemetacin] came in with a cell number of 94.4.

The compound `COc1c(O)cc(O)c2c(=O)cc(-c3ccccc3)oc12` [Wogonin] came in with a cell number of 98.7.

In turn, `CCC1C(=O)OCC1Cc1cncn1C.O=[N+]([O-])O` (stereo not given) [Pilocarpine nitrate] yielded a cell number of 86.9.

`NC(Cc1cccc(-c2ccccc2CP(=O)(O)O)c1)C(=O)O` (stereo not drawn) [Phenylbenzene-omega-phosphono-alpha-amino acid] registered a cell number of 104.

The compound `CNC1C(OC2C(OC3C(O)C(O)C(N=C(N)N)C(O)C3N=C(N)N)OC(C)C2(O)C=O)OC(CO)C(O)C1O` (stereo not given) [Streptomycin] gave a cell number of 103.
